Source: PubChem BioAssay (Broad Institute)
Tg IFNy HTS = blocks Toxoplasma gondii growth in the presence of IFN-gamma | Toxoplasma gondii growth in IFN-gamma-treated host cells; stronger effect = lower value | activity change, negative = inhibition, % (test concentration not listed) | 69,000 tested, 3.8% active; in the data active = activity change below about -70%, passing the limit was not always enough;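 also: host cells are HeLa cells infected with Toxoplasma gondii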
An asterisk follows results filed as active; i = inactive; ! = not active in a repeat. The sample as a whole holds a higher share of hits than the screen did.

SMILES | Tg IFNy HTS
O=C(CCn1c(=O)sc2ccccc21)Nc1ccc(S(=O)(=O)N2CCCCC2)cc1 | -88.1*
O=C(O)CCC(=O)Nc1ccc(S(=O)(=O)N2CCCC2)cc1 | 150.9
CC(=O)c1cccc(NC(=O)c2cccc(CN(C)C3CCOCC3)c2)c1 | -1.4
COc1cc([C@@H]2c3cc4c(cc3C(OC3O[C@@H]5COC(C)O[C@H]5[C@H](O)[C@H]3O)C3COC(=O)[C@@H]32)OCO4)cc(OC)c1O (some centres undefined) | -69.7
CCCN1CCC(c2cc3c(ncn3C)c(-c3ccc(OC)cc3)n2)CC1 | 5.8
COCCN1C(=O)CCc2cc(NC(=O)Cc3ccccc3OC)ccc21 | 59.2
CCC1c2cccn2CCN1C(=O)c1cccc(NCc2cccnc2)c1C (centres undefined) | 2.1
CCCCOc1ccc2c(=O)c(-c3cc(C(=O)OC)oc3C)c(C(F)(F)F)oc2c1C | -108.0*
CN1C(C)(C)CC(Nc2nc(-c3ccccn3)nc3c2CCNC3)CC1(C)C | -4.1
O=C(Cn1ncc2c(N3CCCCCC3)ncnc21)NCc1cccc(Br)c1 | -22.6
CCc1nc(SCC(=O)N2CCC(c3cc(OC)ccc3OC)C2)n[nH]1 (centres undefined) | -1.4
CO[C@H]1CN(C)C(=O)c2cc(NC(=O)c3ccc(Oc4ccccc4)cc3)ccc2OC[C@@H](C)NC[C@@H]1C | -113.9*
CC(C)CCN1C[C@H]2[C@H](C(=O)N(C)Cc3ccccn3)CCS(=O)(=O)[C@H]2C1 | 54.1
Nc1nc(Cl)nc2c1ncn2[C@H]1C[C@H](O)[C@@H](CO)O1 | -73.3*!
CC(C)(C1=N[C@@H](C(C)(C)C)CO1)C1=N[C@@H](C(C)(C)C)CO1 | -25.3
COc1ccc(-c2nc3c(s2)CN(S(=O)(=O)c2ccc(OC)c(OC)c2)CC3)cc1 | -16.5
CCOc1ccc(-c2nc(CSc3nc4c(c(=O)[nH]3)CN(C(C)C)CC4)c(C)o2)cc1OC | 7.8
CN(Cc1ccnc2ccccc12)C(=O)c1cccc(Cn2cccn2)c1 | -18.8
COCCN1C(=O)CCc2cc(NS(=O)(=O)c3ccc(CC(C)C)cc3)ccc21 | -78.8*
O=C(Nc1ccccc1OCc1ccccn1)c1ccc(N2CCOCC2)cc1 | 101.7
COCCn1nnnc1C(C(C)C)N1CCC(Cc2ccccc2)CC1 (centres undefined) | -2.4
CC(C)CN1C(=O)N(C)C2(CCN(CC(C)Cc3ccc4c(c3)OCO4)CC2)C1=O (centres undefined) | -2.2
COC(=O)c1c(C)nn(-c2ccccc2)c1-c1cc(C)on1 | -1.0
O=C(CC1N=C2c3ccccc3N=C(SCc3cc(=O)n4cc(Cl)ccc4n3)N2C1=O)NCc1cccs1 (centres undefined) | 4.8
O=C(CN(C(=O)c1nsc(Cl)c1Cl)C1CCCCC1)NCCc1ccccc1 | -11.3
SMILES | Tg IFNy HTS
CCOC1C2CCC1N(C(=O)c1nn(C)c3ccccc13)CCO2 (centres undefined) | -0.4
O=C(Cn1ncc2c(N3CCCC3)ncnc21)Nc1ccc(Br)cc1 | 195.1
CCOc1ccc(-c2noc(-c3c(O)c4ccc(F)cc4n(CC)c3=O)n2)cc1 | 76.5
C[C@H]1CN([C@@H](C)CO)S(=O)(=O)c2ccc(C#CCC3CCCC3)cc2O[C@H]1CN(C)C(=O)c1cnccn1 | -90.6*
COc1ccc(C(=O)N2CCc3c([nH]c4ccccc34)C2c2ccc(C)cc2)cc1 (centres undefined) | i
COc1ccc(CN2CCC3(CC2)CC(c2cccnc2)CO3)cc1 (centres undefined) | -12.7
Cc1ccc(-c2nc3ccccc3[nH]2)cc1 | -14.3
O=C1CC(c2ccccc2)C2(CCN(C(=O)C3CCOC3)CC2)N1 (centres undefined) | -6.7
Cc1c(C(=O)N2CC(C)CC(C)C2)oc2ccc3c(c12)C(=O)CC1(CCCCCC1)O3 (centres undefined) | -99.3*
O=C(COCc1ccccc1)NCc1cnn2ccccc12 | -30.1
CCc1ccccc1NC(=O)c1nnn(Cc2nc(-c3cc(Br)ccc3OC)oc2C)c1C | 55.5
N#Cc1cccc(-c2ccc(C3[C@@H]4CN(C(=O)c5ccc6c(c5)OCO6)C[C@H]3N4)cc2)c1 (some centres undefined) | -74.8*!
COc1cc(-c2ncn(/C=C\C(=O)OC(C)C)n2)cc(C(F)(F)F)c1 | -85.1*
CC(C)(C)C(=O)OCOP(=O)(COCCn1cnc2c(N)ncnc21)OCOC(=O)C(C)(C)C | -80.0*
Fc1cccc(-c2noc(-c3ccc(N4CCC(N5CCCCC5)CC4)nc3)n2)c1 | -19.7
CCn1nc(CNC(=O)c2cccc(C3CCNC3)c2)c2ccccc21 (centres undefined) | -85.6*
O=C(NCc1nc(-c2ccccc2Cl)no1)C1Cc2cc(Cl)ccc2O1 (centres undefined) | 41.0
Cc1cnn(Cc2nc(-c3ccc(NC(=O)CCc4ccccc4)cc3)oc2C)c1 | -83.7*
O=C(OCc1ccc(C(F)(F)F)cc1)c1cc(Cl)cc(Cl)c1 | -22.3
Cc1ccc(-c2nc3c(s2)CN(S(=O)(=O)c2ccccc2Cl)CC3)cc1 | -56.3
O=c1sc2ccccc2n1CCCOc1ccccc1 | -9.6
O=C(c1cn[nH]n1)N(Cc1ccncc1)CC1CCCO1 (centres undefined) | 1.6
Cc1nccn1-c1ccccc1CNC(=O)[C@@H](O)c1ccccc1 | -3.7
CCCCc1nc2cc(/C=C/C(=O)NO)ccc2n1CCN(CC)CC | -82.0*
Cc1c(C)c(C)c(C(=O)c2ccccc2C(=O)Nc2c(F)cccc2F)c(C)c1C | -61.6
SMILES | Tg IFNy HTS
COc1ccc(CNc2nc(SCc3ccc(Cl)cc3)nc3ccccc23)cc1 | -61.2
Cc1c(Cl)cccc1NC(=O)Cn1ncc2c(N3CCN(c4ccccc4)CC3)ncnc21 | 128.9
CC(C)N1CCO[C@]2(CCC[C@H]2COCC(=O)N2CCCC2)C1 | -3.2
c1ccc(-c2nc3ccccc3nc2-c2cccc3ccccc23)cc1 | 27.0
Cc1cc(C(O)CN2CCN(c3nc4ccccc4o3)CC2)c(C)s1 (centres undefined) | -11.9
CCOC(=O)c1[nH]ncc1CN1CCCN(c2cccc(OC)c2)CC1 | 51.3
Cc1nn(Cc2nc(-c3ccc(NC(=O)c4ccc(F)cc4F)cc3)oc2C)c(C)c1C | -100.6*
CC(c1ccccn1)N(C)Cc1nc2ccccc2n1C(C)C (centres undefined) | -19.7
Cc1cccc(CN(Cc2ccccc2)C(=O)CCc2ccncc2)n1 | -0.5
C[C@H](CO)N1C[C@H](C)[C@@H](CN(C)S(=O)(=O)c2ccc(Cl)cc2)OCCCC[C@H](C)Oc2ccc(NC(=O)Nc3ccc(C(F)(F)F)cc3)cc2C1=O | -66.9
CCOc1ccc(-c2nc(CN3CCN(C(=O)Nc4ccccc4CC)CC3)c(C)o2)cc1 | 0.2
Cc1nnc(SCCCNC(=O)CC2COCCN2)s1 (centres undefined) | -2.8
CCN1C(=O)C(c2ccccc2)CC12CCN(c1ncccn1)CC2 (centres undefined) | 2.1
Cc1ccc(CN2CCOCC3(CCN(Cc4nccn4C)C3)C2)s1 (centres undefined) | 52.4
COc1ccc(C(=O)N2CCc3c([nH]c4ccccc34)C2c2ccc(SC)cc2)cc1OC (centres undefined) | i
Cc1cccc(-c2ncc(CN3CCCC(Cn4ccnc4C)C3)cn2)c1 (centres undefined) | -6.3
COc1cccc(OCCCn2cncc2-c2cn(C)nc2C)c1 | -0.5
